Structures can show the parent of a compound that is named as a salt.
Each compound was assayed on NCI-H1688 (assay: inhibition of cell viability relative to untreated control (fraction); higher = stronger growth inhibition, active = 0.5 or more). Settings: 30 µM; 24 h.
Outline: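 NCI-H1688 small cell lung cancer cells were seeded at 3 × 10^3 cells/well in 96-well plates and treated 24 h later with a natural compound library (TargetMol) at 30 µM for 24 h, at 37°C with 5% CO2. Viability was read in triplicate with Cell Counting Kit-8 as absorbance at 450 nm. Inhibition of cell viability is expressed as a fraction, derived from viability normalised to the untreated control.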

| Compound | inhibition of cell viability |
| --- | --- |
| CC(C)=CCC/C(C)=C/C=O [Citral] | 0.192 (inactive) |
| COC1=C(OC)C(=O)C(C/C=C(\C)CC/C=C(\C)CC/C=C(\C)CC/C=C(\C)CC/C=C(\C)CC/C=C(\C)CC/C=C(\C)CC/C=C(\C)CC/C=C(\C)CCC=C(C)C)=C(C)C1=O [Coenzyme Q10 (CoQ10)] | -0.0281 (inactive) |
| O=c1ccc2cc3ccoc3cc2o1 [Psoralen] | -0.0315 (inactive) |
| O=c1oc2c(O)c(O)cc3c(=O)oc4c(O)c(O)cc1c4c23 [Ellagic acid] | -0.099 (inactive) |
| CC1(C)CC[C@]2(C(=O)O)CC[C@]3(C)C(=CC[C@@H]4[C@@]5(C)CC[C@H](O)C(C)(C)[C@@H]5CC[C@]43C)[C@@H]2C1 [Oleanolic Acid] | 0.0195 (inactive) |
| CC(C)[C@@H](C)/C=C/[C@@H](C)[C@H]1CC[C@H]2C3=CC=C4C[C@@H](O)CC[C@]4(C)[C@H]3CC[C@]12C [Ergosterol] | -0.172 (inactive) |
| NCCCC(=O)O [4-Aminobutyric acid] | -0.231 (inactive) |
| O=c1ccc2ccc(O)c(O)c2o1 [Daphnetin] | -0.0337 (inactive) |
| O=C(/C=C/c1ccc(O)cc1)c1ccc(O)cc1O [Isoliquiritigenin] | 0.485 (inactive) |
| Nc1nc(=O)c2nc(CNc3ccc(C(=O)N[C@@H](CCC(=O)O)C(=O)O)cc3)cnc2[nH]1 [Folic acid] | -0.206 (inactive) |
| C=C1C[C@@]2(O)O[C@@]3(C[C@H]2C(C)C)[C@@H](C)CC[C@@H]13 [Curcumol] | -0.0691 (inactive) |
| CC(=O)OC1CC2CCC1(C)C2(C)C (configuration not stated) [Bornyl acetate] | -0.214 (inactive) |
| COc1c(O)cc2c(c1O)[C@@H]1O[C@H](CO)[C@@H](O)[C@H](O)[C@H]1OC2=O [Bengenin] | 0.0368 (inactive) |
| OC[C@H]1O[C@@H]2O[C@H]3[C@H](O)[C@@H](O)[C@@H](O[C@H]4[C@H](O)[C@@H](O)[C@@H](O[C@H]5[C@H](O)[C@@H](O)[C@@H](O[C@H]6[C@H](O)[C@@H](O)[C@@H](O[C@H]7[C@H](O)[C@@H](O)[C@@H](O[C@H]8[C@H](O)[C@@H](O)[C@@H](O[C@H]1[C@H](O)[C@H]2O)O[C@@H]8CO)O[C@@H]7CO)O[C@@H]6CO)O[C@@H]5CO)O[C@@H]4CO)O[C@@H]3CO [Beta-Cyclodextrin] | 0.0604 (inactive) |
| OC[C@@H](O)[C@@H](O)[C@H](O)[C@@H](O)CO [D-Sorbitol] | -0.224 (inactive) |
| O=C(O)CCC(=O)O [Succinic acid] | 0.0297 (inactive) |
| CC1=CC(=O)c2ccccc2C1=O [Menadione] | 0.979 (active) |
| C=C1C(=O)O[C@@H]2C[C@@]3(C)CCCC(=C)[C@@H]3C[C@H]12 [Isoalantolactone] | 0.867 (active) |
| CC[C@H](C)[C@H](N)C(=O)O [isoleucine] | -0.178 (inactive) |

| Compound | inhibition of cell viability |
| --- | --- |
| CC1(C)C2CC[C@@]3(C)[C@@H](C(=O)C=C4[C@@H]5C[C@](C)(C(=O)O)CC[C@@]5(C)CC[C@@]43C)[C@]2(C)CC[C@H]1O (some centres not stated) [Glycyrrhetinic acid(Enoxolone)] | -0.198 (inactive) |
| CC1(C)CC[C@]2(C(=O)O)[C@H](O)C[C@]3(C)C(=CC[C@@H]4[C@@]5(C)CC[C@H](O)C(C)(C)[C@@H]5CC[C@]43C)[C@H]2C1 [Echinocystic acid] | 0.139 (inactive) |
| COc1cc2c(cc1OC)[C@@H]1Cc3ccc(OC)c(OC)c3CN1CC2 [Tetrahydropalmatine] | 0.242 (inactive) |
| Cc1nc(C)c(C)nc1C [Tetramethylpyrazine] | 0.202 (inactive) |
| COc1ccc2ccc(=O)oc2c1CC=C(C)C [Osthole] | 0.166 (inactive) |
| O=c1cc[nH]c(=O)[nH]1 [Uracil] | -0.231 (inactive) |
| CC1(C)CC[C@]2(C(=O)O)CC[C@]3(C)C(=CC[C@@H]4[C@@]5(C)CC[C@H](O)[C@@](C)(CO)[C@@H]5CC[C@]43C)[C@@H]2C1 [Hederagenin] | 0.274 (inactive) |
| CC(C)(CO)[C@@H](O)C(=O)NCCC(=O)NCCSSCCNC(=O)CCNC(=O)[C@H](O)C(C)(C)CO [D-Pantethine] | -0.262 (inactive) |
| C[C@H]1[C@H](C)CC[C@]2(C(=O)O)CC[C@]3(C)C(=CC[C@@H]4[C@@]5(C)CC[C@H](O)C(C)(C)[C@@H]5CC[C@]43C)[C@H]12 [Ursolic acid] | 1.01 (active) |
| NC(N)=O | -0.0194 (inactive) |
| COc1cc(/C=C/C(=O)O)cc(OC)c1OC [3,4,5-Trimethoxycinnamic acid] | 0.124 (inactive) |
| O=c1c(O)c(-c2ccc(O)c(O)c2)oc2cc(O)cc(O)c12 [Quercetin] | 0.68 (active) |
| C[C@H](CCC(=O)NCCS(=O)(=O)O)[C@H]1CC[C@H]2[C@@H]3[C@H](O)C[C@@H]4C[C@H](O)CC[C@]4(C)[C@H]3C[C@H](O)[C@]12C [Taurocholic acid sodium salt hydrate] | -0.0242 (inactive) |
| c1ccc2c(Cc3c[nH]c4ccccc34)c[nH]c2c1 [3,3'-Diindolylmethane] | 0.12 (inactive) |
| O=C(O)c1cc(O)c2c(c1)[C@H]([C@H]1c3cc(C(=O)O)cc(O)c3C(=O)c3c(O[C@@H]4O[C@H](CO)[C@@H](O)[C@H](O)[C@H]4O)cccc31)c1cccc(O[C@@H]3O[C@H](CO)[C@@H](O)[C@H](O)[C@H]3O)c1C2=O [Sennoside A] | 0.0197 (inactive) |
| OC[C@H]1O[C@@H](OCCc2ccc(O)cc2)[C@H](O)[C@@H](O)[C@@H]1O [Salidroside] | -0.0108 (inactive) |
| CC1(C)[C@@H](O[C@H]2O[C@H](C(=O)O)[C@@H](O)[C@H](O)[C@H]2O[C@@H]2O[C@H](C(=O)O)[C@@H](O)[C@H](O)[C@H]2O)CC[C@]2(C)[C@H]3C(=O)C=C4[C@@H]5C[C@@](C)(C(=O)O)CC[C@]5(C)CC[C@@]4(C)[C@]3(C)CC[C@@H]12 [Monoammonium glycyrrhizinate] | 0.346 (inactive) |
| OCc1ccccc1O[C@@H]1O[C@H](CO)[C@@H](O)[C@H](O)[C@H]1O | -0.21 (inactive) |
